Only a selection was taken, and hits are over-represented in it overall.
Cycloheximide cs: affects cycloheximide protein synthesis inhibition readout, counter-screen | cell reporter, cycloheximide protein synthesis inhibition counterscreen | 300,000 compounds, 12% hits | max response, %; in the data active means max response mostly above about 13%, no sharp cut-off; inactive means mostly below about 14%; further: read at 38.3 µM for the half of the compounds with a filed dose; 0% is about no effect
SARS PLP yeast: blocks SARS-CoV papain-like protease in a yeast assay | S. cerevisiae expressing SARS-CoV PLpro, growth rescue | Potency, µM (titrated, usually from 32.9 µM), inactives show at the highest dose activity, positive = growth rescue, hits mostly activators | 330,000 compounds, 0.19% hits | AID 485353; further: potency means the concentration at half of the fitted maximal effect; 0% is about no effect; nearly all actives have a fitted effect of over 55% in size
Shiga inhibitor: inhibitors of Shiga toxin in Vero cells; Vero cells, Shiga toxin protein synthesis inhibition reporter; 290,000 compounds, 9.2% hits; AID 2315; inhibition, % at 38.7 µM; in the data active means inhibition mostly above about 28%, no sharp cut-off; inactive means mostly below about 43%; further: 0% is about no effect
NS1 inh: inhibitors of influenza NS1 protein function; Potency, µM (series often up to 46.1 µM), without a hit: at the highest dose activity, positive = more growth; AID 2326; 270,000 compounds, 0.4% hits; further: potency means the concentration at half of the fitted maximal effect; actives are rising curves; nearly all actives have a fitted effect of over 50% in size
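A cell-based growth assay was used: compounds that relieve NS1-induced slow growth of budding yeast raise OD600. Assay medium was yeast nitrogen base with ammonium sulphate and -URA supplement, pH 6.0, with 2% galactose.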
LmPK inh: LmPK (Leishmania mexicana) enzyme inhibition. Q27686. purified LmPK, Kinase-Glo ATP luminescence, 1 h. 290,000 compounds, 0.37% hits. Potency, µM (series often up to 57.5 µM), inactives show top-dose activity change, negative = inhibition, usual class: inhibitors; active means well fitted curve in the direction sought with a large enough effect; inconclusive means small, poorly fitted or top-dose-only effect, or another doubt; inactive means no such curve, though single readings can be large; an effect the other way counts as inactive or inconclusive; further: potency means the concentration at half of the fitted maximal effect; on the % scale 0 is the no-effect control and ±100 the full control effect
Target sequence (Q27686 whole entry, looked up): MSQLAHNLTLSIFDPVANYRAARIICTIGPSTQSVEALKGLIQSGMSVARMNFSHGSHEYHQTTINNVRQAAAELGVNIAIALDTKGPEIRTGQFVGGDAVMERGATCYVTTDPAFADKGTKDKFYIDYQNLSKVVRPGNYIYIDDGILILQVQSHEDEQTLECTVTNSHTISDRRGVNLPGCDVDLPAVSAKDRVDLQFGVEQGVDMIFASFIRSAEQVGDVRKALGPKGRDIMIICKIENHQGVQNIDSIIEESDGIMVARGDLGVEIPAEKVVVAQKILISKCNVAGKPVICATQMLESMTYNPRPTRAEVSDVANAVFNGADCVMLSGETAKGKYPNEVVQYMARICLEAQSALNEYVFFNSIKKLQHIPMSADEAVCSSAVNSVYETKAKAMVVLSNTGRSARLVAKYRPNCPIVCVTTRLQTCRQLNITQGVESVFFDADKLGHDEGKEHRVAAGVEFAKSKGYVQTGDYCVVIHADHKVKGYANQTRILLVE
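Purified LmPK (0.1 nM) converted ADP (0.1 mM) to ATP with PEP (0.5 mM) in imidazole buffer pH 7.2 with KCl and MgCl2, 1 h at room temperature. ATP was read by Kinase-Glo luminescence; data normalized to uninhibited and no-enzyme controls.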
Tb PYK inh: blocks Trypanosoma brucei pyruvate kinase. Potency, µM (series often up to 76.8 µM), for the others: at the top dose activity, negative = inhibition, most hits filed as inhibitors. TbPYK enzyme, Kinase-Glo Plus ATP luminescence, 45 min. 410,000 compounds, 0.12% hits. Q57TT1; active means well fitted curve in the direction sought with a large enough effect; inconclusive means small, poorly fitted or top-dose-only effect, or another doubt; inactive means no such curve, though single readings can be large; an effect the other way counts as inactive or inconclusive; further: potency means the concentration at half of the fitted maximal effect; on the % scale 0 is the no-effect control and ±100 the full control effect; nearly all actives have a fitted effect of over 50% in size
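Luminescence from Kinase-Glo Plus, added after a 45-minute room-temperature reaction, served as the end-point read-out. The enzyme and substrate were preincubated with compound before ADP (130 uM final) initiated turnover. Concentration-effect curves came from normalized qHTS data.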
An asterisk follows results filed as active; ! = not confirmed by another sample. Unless noted, the call rests on the fitted dose curve.

What do the screens show for `CCCN(/C=N/c1sc2c(c1C#N)CCCCC2)CCC`?
Cycloheximide cs: 16; SARS PLP yeast: 14%; Shiga inhibitor: 18; NS1 inh: -1%; LmPK inh: -4%; Tb PYK inh: 1%

Results for Cc1ccc(C(=O)NC(c2ccccc2)C(Cl)Cl)cc1 (centres undefined) ?
Cycloheximide cs: 15*; SARS PLP yeast: -2%; Shiga inhibitor: 49; NS1 inh: -12%; LmPK inh: -3%; Tb PYK inh: -7%

How did C=CCNC(=S)/N=c1/scc(C)n1C do in these assays?
Cycloheximide cs: 19*; SARS PLP yeast: 19%; Shiga inhibitor: 24; NS1 inh: -1%; LmPK inh: -2%; Tb PYK inh: 1%

Results for COc1cc(OC)cc(C(=O)NCc2n[nH]c(=S)n2-c2ccccc2OC)c1 ?
Cycloheximide cs: -2; SARS PLP yeast: -13%; Shiga inhibitor: -3; NS1 inh: -9%; LmPK inh: inconclusive; Tb PYK inh: 11µM*

How did Cc1ccc(NC(=O)Cc2ccc(F)cc2)cc1 do in these assays?
Cycloheximide cs: 21*; SARS PLP yeast: 0%; Shiga inhibitor: 13; NS1 inh: 0%; LmPK inh: -4%; Tb PYK inh: 3%

What do the screens show for `CCn1c(=O)cc(OCC(=O)NCc2ccccc2OC)c2ccccc21`?
Tb PYK inh: 5%

Results for O=C(N/N=C/c1ccccc1[N+](=O)[O-])c1ccc2nc[nH]c2c1 ?
Cycloheximide cs: 18*; SARS PLP yeast: 0%; Shiga inhibitor: 32; NS1 inh: 4%; LmPK inh: -3%; Tb PYK inh: -3%

What do the screens show for `COc1cc(/C=N\n2nnnc2N)ccc1OCc1ccc(F)cc1`?
Cycloheximide cs: 33; SARS PLP yeast: -2%; Shiga inhibitor: -5; NS1 inh: -2%; LmPK inh: 1%; Tb PYK inh: 4%

How did O=C(c1cc(COc2cccc(C(F)(F)F)c2)on1)N1CCC(c2ccccc2)CC1 do in these assays?
Cycloheximide cs: 8; SARS PLP yeast: -2%; Shiga inhibitor: 3; NS1 inh: 12%; LmPK inh: 1%; Tb PYK inh: 6%

Results for COc1ccc(C2CC(O)(c3ccccc3)Oc3cc(OC)cc(OC)c32)cc1 (centres undefined) ?
Cycloheximide cs: 22*!; SARS PLP yeast: -10%; Shiga inhibitor: 25; NS1 inh: 28%; LmPK inh: 1%; Tb PYK inh: -12%

What do the screens show for `O=C(c1cc(COc2ccccc2)on1)N1CCCC(CN2CCOCC2)C1` (centres undefined)?
Cycloheximide cs: 26*; SARS PLP yeast: 0%; Shiga inhibitor: 31*; NS1 inh: 0%; LmPK inh: -14%; Tb PYK inh: 1%

What do the screens show for `COc1ccc(NC(=O)c2ccc(=O)oc2)cc1`?
Cycloheximide cs: 2; SARS PLP yeast: -8%; Shiga inhibitor: 13; NS1 inh: -10%; LmPK inh: -7%; Tb PYK inh: 8%

Results for Cc1ccc(-c2csc(-c3c[nH]c4ccccc34)n2)c(C)c1 ?
Cycloheximide cs: 36*; SARS PLP yeast: -9%; Shiga inhibitor: 78*; NS1 inh: -6%; LmPK inh: 2%; Tb PYK inh: 3%

How did COc1ccc(C(=O)NCCn2ccc3ccccc32)c(OC)c1 do in these assays?
Cycloheximide cs: 38*; SARS PLP yeast: -8%; Shiga inhibitor: 42; NS1 inh: -33%; LmPK inh: 0%; Tb PYK inh: -4%

What do the screens show for `O=C(N/N=C/c1cn(-c2ccccc2)nc1-c1cc2ccccc2o1)c1ccncc1`?
Cycloheximide cs: 85*; SARS PLP yeast: -23%; Shiga inhibitor: 132*; NS1 inh: 4%; LmPK inh: 0%; Tb PYK inh: 0%

How did CN(C)c1ccc(/C=C/CNC[C@H]2O[C@@H](n3ccc(N)nc3=O)[C@H](O)[C@@H]2O)cc1 do in these assays?
Tb PYK inh: -4%

How did CCOc1ccc(C(=O)N/N=C/c2ccc(SC)cc2)cc1 do in these assays?
Cycloheximide cs: -2; SARS PLP yeast: -1%; Shiga inhibitor: 0; NS1 inh: 6%; LmPK inh: 2%; Tb PYK inh: 7%

What do the screens show for `Fc1ccc(-c2nc3ccccc3[nH]2)cc1`?
Cycloheximide cs: 35*; SARS PLP yeast: -2%; Shiga inhibitor: 115*; NS1 inh: -37%; LmPK inh: inconclusive; Tb PYK inh: -1%

How did Cc1cc2ncn(C(=O)N3CCC(C)CC3)c2cc1C do in these assays?
Cycloheximide cs: 28*; SARS PLP yeast: 22%; Shiga inhibitor: 67*; NS1 inh: -1%; LmPK inh: 3%; Tb PYK inh: -7%

How did O=C(CCS(=O)(=O)c1ccccc1)NC12CC3CC(CC(C3)C1)C2 do in these assays?
Cycloheximide cs: 25*; SARS PLP yeast: -5%; Shiga inhibitor: 48; NS1 inh: -53%; LmPK inh: 6%; Tb PYK inh: 0%

Results for O=C(c1ccco1)N1CCN(c2ncnc3c2oc2ccccc23)CC1 ?
Cycloheximide cs: 41*; SARS PLP yeast: -12%; Shiga inhibitor: 63*; NS1 inh: -12%; LmPK inh: -1%; Tb PYK inh: -3%

Results for CNC(=S)Nc1ccc(C23CC4CC(CC(C4)C2)C3)cc1 ?
Cycloheximide cs: 1; SARS PLP yeast: -70%; Shiga inhibitor: 10; NS1 inh: -1%; LmPK inh: 1%; Tb PYK inh: -6%

How did COc1cc(OC)c2ccc(=O)oc2c1C(CCN1CCN(c2ccccc2)CC1)c1ccc(N(C)C)cc1 (centres undefined) do in these assays?
Cycloheximide cs: -6; SARS PLP yeast: 1%; Shiga inhibitor: -14; NS1 inh: -4%; LmPK inh: 2%; Tb PYK inh: 0%

What do the screens show for `COC(=O)c1ccccc1NC(=O)c1nc(-c2ccc(C)cc2)n2c1CCCCC2`?
Tb PYK inh: 4%

What do the screens show for `Cc1ccccc1-n1c(SCc2csc(Nc3ccccc3)n2)nnc1-c1cccnc1`?
Cycloheximide cs: -5; SARS PLP yeast: -8%; Shiga inhibitor: -9; NS1 inh: 5%; LmPK inh: -2%; Tb PYK inh: -2%

How did CCc1cccc2c1NC(=O)C21N2CCCC2C(C(=O)c2ccc3ccccc3c2)C12C(=O)Nc1ccccc12 (centres undefined) do in these assays?
Cycloheximide cs: 1; SARS PLP yeast: 12%; Shiga inhibitor: -4; NS1 inh: 10%; LmPK inh: 3%; Tb PYK inh: -12%

Results for O=C(CN1CCSC1=O)N1CCN(S(=O)(=O)c2ccccc2)CC1 ?
SARS PLP yeast: -2%; Tb PYK inh: -8%

Results for C=CCc1cc(C)ccc1OCCOCCN1CCN(C)CC1 ?
Cycloheximide cs: -2; SARS PLP yeast: -2%; Shiga inhibitor: -8; NS1 inh: -2%; LmPK inh: -8%; Tb PYK inh: 2%

Results for Cc1ccc(NC(=O)c2oc3ccc(S(=O)(=O)N(C)C4CCCCC4)cc3c2C)c(C)c1 ?
Tb PYK inh: 6%

How did COCCSc1ccccc1C(=O)Nc1ccc2c(c1)OCO2 do in these assays?
Cycloheximide cs: 15; SARS PLP yeast: 0%; Shiga inhibitor: 14; NS1 inh: 0%; LmPK inh: -2%; Tb PYK inh: 3%
